According to PubChem BioAssay AID485344 (National Center for Advancing Translational Sciences (NCATS), 2010):
In all, about 340,000 compounds went through this assay and about 6,900 (2%) were called active. The entries come from a sample that favours actives as a whole. A number with no mark means an inactive call. Cut-off read from the data, not from the text of the source: active = inhibition above about 30%; inactive = below that, where a call was filed.

Target: D(2) dopamine receptor (Homo sapiens) (UniProt P14416)
Experiment: HTS Assay for Allosteric Antagonists of the Human D2 Dopamine Receptor: Primary Screen for Antagonists; note: 0% is about no effect
Details: HEK293 TREx D2 cells, calcium flux, dopamine EC80; at 10 µM; hits give high values
Outline: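 Antagonism is scored as inhibition of an EC80 dopamine-evoked calcium signal in a force-coupled, tetracycline-inducible HEK293 T-REx D2 line, with compound present 180 s before agonist.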

D(2) dopamine receptor (Homo sapiens), sequence (P14416 whole entry, looked up): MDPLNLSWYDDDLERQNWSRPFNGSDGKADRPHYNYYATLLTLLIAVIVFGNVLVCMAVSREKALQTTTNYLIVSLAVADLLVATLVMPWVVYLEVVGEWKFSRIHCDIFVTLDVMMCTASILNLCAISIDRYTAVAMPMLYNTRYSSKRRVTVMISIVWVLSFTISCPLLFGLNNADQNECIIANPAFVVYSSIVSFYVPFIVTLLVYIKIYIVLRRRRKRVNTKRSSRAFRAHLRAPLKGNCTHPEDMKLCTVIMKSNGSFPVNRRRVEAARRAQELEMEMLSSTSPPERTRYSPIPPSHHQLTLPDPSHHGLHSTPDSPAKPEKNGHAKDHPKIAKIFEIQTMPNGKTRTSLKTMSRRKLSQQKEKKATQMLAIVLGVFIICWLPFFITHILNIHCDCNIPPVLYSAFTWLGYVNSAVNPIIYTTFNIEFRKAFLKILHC

Row | Compound | inhibition
1 | O=[N+]([O-])c1ccccc1OCCCCN1CCCCC1 | 93.9% (active)
2 | Cc1ccc(S(=O)(=O)NCCNC(C)c2ccc(Br)cc2)cc1 (configuration not stated) | -7.75%
3 | CC1CCCC(NC(=O)c2cc(-c3ccncc3)nc3ccccc23)C1C (configuration not stated) | -1.15%
4 | CSCC(=O)N1CCCC(C(=O)c2cc(F)ccc2F)C1 (configuration not stated) | -7.86%
5 | O=C(COc1ccccc1F)NC1CC1 | -13.9%
6 | Cc1ccc(S(=O)(=O)N(CC(O)CN2C(=O)NC(C)(C)C2=O)c2cccc([N+](=O)[O-])c2)cc1 (configuration not stated) | 30.4% (active)
7 | COc1c(O)ccc2c1CN1CCc3cc4c(cc3C1C2)OCO4 (configuration not stated) | 74.1% (active)
8 | Cc1ccc(Cl)c(OCC(=O)N2CCc3ccccc3C2)c1 | 2.48%
9 | CC(C#N)(NC(=O)CN1CCN(S(=O)(=O)c2cc(C(F)(F)F)ccc2Cl)CC1)C1CC1 (configuration not stated) | 12.9%
10 | Cc1csc(NC(=S)Nc2cccc(Cl)c2)n1 | 32.1% (active)
11 | CCC(=O)c1cc(F)ccc1OCC(=O)Nc1ccc2c(c1)OCCO2 | -15.9%
12 | Cc1ccsc1C(C(=O)NC1CCCCC1)N(C(=O)Cc1cccs1)C1CC1 (configuration not stated) | 2.03%
13 | Cc1nnc(SCC(=O)N/N=C/c2cn(-c3ccccc3)nc2-c2ccc(F)cc2)n1-c1ccccc1 | -8.35%
14 | CN(CC(=O)Nc1ccc(OC(F)(F)F)cc1)C(=O)C1CCC1 | -3.8%
15 | COc1ccc(S(=O)(=O)N2CCCC2CNC(=O)C(=O)NC2CC2)cc1 (configuration not stated) | 2.63%
16 | Cc1ccc(S(=O)(=O)N2CCC(C(=O)OCC(=O)N(C)c3ccccc3)CC2)cc1C | -7.26%
17 | OCC[C@H]1C[C@@H](O)[C@H](O)[C@]2(OCCCc3ccccc32)O1 | 5.04%
18 | Cc1ccc(N2C(=O)C3C4C=CC(CC4)C3C2=O)cc1Cl (configuration not stated) | -11.1%
19 | CCn1c(SCC(=O)Nc2nccs2)nnc1-c1ccncc1 | 10.6%
20 | CC(C)CN(C(=O)CSc1nncn1C)C1CCS(=O)(=O)C1 (configuration not stated) | -28.1%
21 | NS(=O)(=O)c1ccc(CNC(=O)c2cccc(S(=O)(=O)N3CCc4ccccc43)c2)cc1 | 41% (active)
22 | COC(=O)Cn1c(O)c(N=NC(=O)OC)c2ccccc21 | 11.2%

Row | Compound | inhibition
23 | CCCNC(=O)NC(=O)COC(=O)CC(NC(N)=O)c1ccc(Cl)cc1 (configuration not stated) | -5.2%
24 | COc1cc(CN2CCCN(C)CC2)c([N+](=O)[O-])cc1OC | 24.2%
25 | COc1cccc(-n2c(SCC(=O)c3c[nH]c4ccccc34)nc3ccccc3c2=O)c1 | -2.99%
26 | CCOC(=O)CCCN1CC(O)=C(c2nc3ccccc3s2)C1=N | 15.9%
27 | COc1ccc(Cl)cc1NC(=O)NC(C)C(C)(C)C (configuration not stated) | 34.2% (active)
28 | O=C1/C(=C/c2ccc(F)cc2)SC(=S)N1CCCC(=O)N1CCCCC1CCO (configuration not stated) | 31.6% (active)
29 | N#Cc1cccc(NC(=O)COC(=O)c2ccccc2C(=O)c2ccc(Cl)c([N+](=O)[O-])c2)c1 | 7.92%
30 | COc1ccccc1C(=O)NC(CCSC)C(=O)N1CCN(C/C=C/c2ccccc2)CC1 (configuration not stated) | 3.22%
31 | COc1ccccc1-c1oc2ccccc2c1C#CCCCCO | 13.9%
32 | Brc1ccccc1CN1CCC(Cc2ccccc2)CC1 | 17.7%
33 | CCN(C(=O)CN1C(=O)/C(=C/c2ccc(F)cc2)SC1=S)C1CCS(=O)(=O)C1 (configuration not stated) | -6.17%
34 | CC(C)C(=O)Nc1cccc(NC(=S)NC(=O)C(c2ccccc2)c2ccccc2)c1 | -3.17%
35 | O=C(c1ccc(OC2CCN(C/C=C/c3ccc(F)cc3)CC2)cc1)N1CCCCC1 | 26.2%
36 | O=C(COc1ccc([N+](=O)[O-])cc1)Nc1cccc(C(=O)Nc2ccccc2C(=O)O)c1 | 52% (active)
37 | O=S(=O)(c1ccc(SCc2ccccc2)nc1)N1CCCCCC1 | -5.53%
38 | CC(=O)N1CCc2c(sc(NC(=O)CCS(=O)(=O)c3ccc(C)cc3)c2C(N)=O)C1 | -1.82%
39 | O=C(Nc1ccc2cn[nH]c2c1)c1ccc(S(=O)(=O)N2CCOCC2)cc1 | 30.5% (active)
40 | Cc1ccc(CSc2ccc(S(=O)(=O)N3CCCCC3)cn2)cc1 | -10.3%
41 | Cn1c(CCN2CCCCCC2)nc2cc(NC(=O)Nc3ccccc3)ccc21 | 0.502%
42 | CCC1(C)NC(=O)N(CC(=O)N2CCN(c3cccc(Cl)c3)CC2)C1=O (configuration not stated) | 22.3%
43 | O=C(CNC(=O)C(c1ccccc1)c1ccccc1)N/N=C\c1ccc2c(c1)OCO2 | 34.6% (active)
44 | CN(C)CCNC(=O)Cc1ccc([N+](=O)[O-])cc1 | -7.39%

Row | Compound | inhibition
45 | Nn1c(SCC(=O)NC(=O)NC2CCCC2)nnc1-c1ccccc1F | 88.5% (active)
46 | COc1ccc(CCNC(=O)COC(=O)Cc2cccc(F)c2)cc1 | 6.51%
47 | O=S(=O)(c1ccc(OCC(O)CN2CCN(c3ccccc3Cl)CC2)cc1)N1CCOCC1 (configuration not stated) | -9.57%
48 | CCOc1ncccc1C(=O)OCC(=O)Nc1cccc(S(=O)(=O)N2CCCCCC2)c1 | -2.34%
49 | CCN(Cc1ccccc1)C(=O)Cc1ccc(OC)c(S(=O)(=O)N2CCOCC2)c1 | -8.71%
50 | Cc1ccc(OCC(=O)Nc2ccccc2C(=O)NC2CC2)cc1 | -3.15%
51 | Cc1ccc2oc(=O)c3cnn(CC(=O)N4CCN(c5ccccn5)CC4)c3c2c1 | -21.9%
52 | Cc1c(NC(=S)NC(=O)CCc2ccccc2)c(=O)n(-c2ccccc2)n1C | 40.2% (active)
53 | N/C(=N\OC(=O)/C=C/c1ccccc1)c1ccc(Br)cc1 | -2.34%
54 | Cc1cccc(NC(=O)C2CCCN(C(=O)NCc3ccccc3)C2)c1C (configuration not stated) | -14.3%
55 | Cc1noc(C)c1C(=O)NCC1COc2ccccc2O1 (configuration not stated) | 42% (active)
56 | O=C1C2CCCN2C(=O)N1CCCCN1CCN(c2cccc(C(F)(F)F)c2)CC1 (configuration not stated) | 106% (active)
57 | O=C(COC(=O)C1CCCCC1)Nc1ccc([N+](=O)[O-])cc1 | 35.3% (active)
58 | CC(C)(C)OC(=O)N[C@H](C(=O)OC(C)(C)C)c1ccc(Br)cc1 | -2.43%
59 | Cc1nnc(NC(=O)c2ccc3nccnc3c2)s1 | 3.14%
60 | COc1ccc(C2(C)ON(c3ccccc3C(F)(F)F)C2=O)cc1 (configuration not stated) | -4.74%
61 | S=C(NCc1ccco1)NCc1ccccc1Cl | -9.44%
62 | COc1ccccc1C(=O)NC(CCSC)C(=O)NNC(=O)c1csc(N2CCOCC2)n1 (configuration not stated) | 6.58%
63 | Cc1ccc(OCCNC(=O)CN2C(=O)NC3(CCCC3)C2=O)cc1 | 1.97%
64 | CCCCn1c(N)c(N(CC(C)C)C(=O)CSc2ccc([N+](=O)[O-])cc2)c(=O)[nH]c1=O | 6.25%
65 | CCOc1ccc(S(=O)(=O)N2CCC(C(=O)OCc3ccc(OC)cc3)CC2)cc1 | 5.17%
66 | COc1ccc(S(=O)(=O)NCC(c2ccc(C)cc2)N2CCN(C)CC2)cc1OC (configuration not stated) | -15.8%

Row | Compound | inhibition
67 | COc1cccc(NC(=O)CN(C)C(=O)/C=C/c2cn(-c3ccccc3)nc2-c2cccs2)c1 | 12.4%
68 | Fc1ccccc1Cn1cnc(NC(=S)NCCc2ccccc2)n1 | 40.1% (active)
69 | CCCCCN(C(=O)CCC(=O)OCCOc1ccc(OC)cc1)c1c(N)n(CCCC)c(=O)[nH]c1=O | -2.34%
70 | Cc1c(NC(=O)CSc2nnc(-c3cccnc3)n2N)c(=O)n(-c2ccccc2)n1C | 7.44%
71 | CCC(C)(C)NC(=O)/C=C/c1cc(OC)c(OC)c(S(=O)(=O)N2CCc3ccccc32)c1 | 40.9% (active)
72 | CCn1nc(C)c(CN2CCN(Cc3ccc(OC)c(C)c3C)C(CCO)C2)c1C (configuration not stated) | -7.65%
73 | CCc1nnc(NC(=O)C2CCN(C(=O)c3ccccc3C)CC2)s1 | 14.3%
74 | CC1CC(C)CN(CC(=O)Nc2ccc(S(N)(=O)=O)cc2)C1 (configuration not stated) | -1.67%
75 | CC1CN(CCOc2ccccc2[N+](=O)[O-])CC(C)O1 (configuration not stated) | 1.8%
76 | CC(=O)c1ccc(NC(=O)C2CC(=O)Nc3nc4ccccc4n32)cc1 (configuration not stated) | -1.67%
77 | O=[N+]([O-])c1ccc(N2CCN(CC(O)COc3ccccc3)CC2)cc1 (configuration not stated) | -9.55%
78 | CC(=O)N(CC1CCCO1)C1(C(=O)NC2CCCC2)CCCCC1 (configuration not stated) | -1.19%
79 | Nn1c(SCC(=O)Nc2nccs2)nnc1-c1ccco1 | 3.93%
80 | CC(CCn1cccn1)NC(=O)CCc1nnc(CCc2ccccc2)o1 (configuration not stated) | 3.4%
81 | Cc1ccn2cc(C(=O)NC3CCN(Cc4ccccc4)CC3)nc2c1 | 15.3%
82 | Cc1nc(SCC(=O)NC2CCCCC2C)c(C#N)c(C)c1C (configuration not stated) | -2.83%
83 | CCc1ccc(CN(C)C(C)C(=O)Nc2ccc(S(=O)(=O)N3CCCC3)cc2)cc1 (configuration not stated) | 12.7%
84 | O=C(CSc1nnc(CN2CCCC2)n1-c1ccc(F)cc1)c1ccc2c(c1)OCO2 | 8.14%
85 | OCCNCCCCOc1ccccc1F | 4.36%
86 | COc1ccc(NC(=O)NC2CC3CCCC(C2)N3Cc2ccccc2)cc1 (configuration not stated) | 46% (active)
87 | Cc1cc(Br)ccc1NC(=O)CN(C)C(=O)CN1C(=O)NC2(CCCC2)C1=O | 7.4%
